We go through two sequences from paper PMC7862700, “An all-to-all approach to the identification of sequence-specific readers for epigenetic DNA modifications on cytosine”.

What all share (experiment): DAPPL (digital affinity profiling via proximity ligation, sequencing); 10 mM Tris-HCl pH 7.5, 50 mM NaCl, 1 mM DTT, 4% glycerol, room temperature, 30 min; GST-TFs on glutathione beads, 16-mer random dsDNA library, 0.1% formaldehyde crosslink after washing; high values mean tight binding
One assay addresses SPIB (Homo sapiens, UniProt Q01892 1-262). Particulars: protein: recombinant; tags: N-terminal GST; dsDNA, one strand shown. The gist of the method: (§1)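 Human transcription factors carrying a GST fusion were produced in yeast, bound to glutathione beads, tagged with DNA barcodes and pooled together with a tag-only sample. Each pool was held with 200 nmole of a random double-stranded 16-mer DNA library in Tris/NaCl/DTT/glycerol buffer for 30 min at room temperature, then washed, crosslinked in 0.1% formaldehyde, proximity-ligated with BsaI/T4 ligase (1 h, 37 °C), PCR-amplified and sequenced on an Illumina NextSeq500. Binding signal is the read frequency of each hexamer for a given factor divided by its frequency in the tag-only sample.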

The next assay concerns the target HSF1 (Homo sapiens, UniProt Q00613 1-529). Particulars: protein: recombinant; tags: N-terminal GST; chain copies: 3; dsDNA, one strand shown. The method, boiled down: as §1
The target in another assay is T1, SPIC (Homo sapiens, UniProt Q8N5J4 1-248).
T1 sequence: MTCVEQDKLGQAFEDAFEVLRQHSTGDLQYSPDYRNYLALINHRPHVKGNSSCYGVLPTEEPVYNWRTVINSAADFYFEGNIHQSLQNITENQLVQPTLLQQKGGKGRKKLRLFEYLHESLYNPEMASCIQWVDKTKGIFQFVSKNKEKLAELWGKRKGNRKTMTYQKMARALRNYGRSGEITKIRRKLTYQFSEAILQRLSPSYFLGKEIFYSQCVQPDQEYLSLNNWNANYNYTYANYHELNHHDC
Particulars: protein: recombinant; tags: N-terminal GST; dsDNA, one strand shown. The method, boiled down:
as §1

A further assay deals with ELF4 (Homo sapiens, UniProt Q99607 1-663). The note with it: protein: recombinant; tags: N-terminal GST; dsDNA, one strand shown. The method, boiled down:
as §1

A further assay addresses T2, ETV2 (Homo sapiens, UniProt O00321 1-342).
T2 sequence: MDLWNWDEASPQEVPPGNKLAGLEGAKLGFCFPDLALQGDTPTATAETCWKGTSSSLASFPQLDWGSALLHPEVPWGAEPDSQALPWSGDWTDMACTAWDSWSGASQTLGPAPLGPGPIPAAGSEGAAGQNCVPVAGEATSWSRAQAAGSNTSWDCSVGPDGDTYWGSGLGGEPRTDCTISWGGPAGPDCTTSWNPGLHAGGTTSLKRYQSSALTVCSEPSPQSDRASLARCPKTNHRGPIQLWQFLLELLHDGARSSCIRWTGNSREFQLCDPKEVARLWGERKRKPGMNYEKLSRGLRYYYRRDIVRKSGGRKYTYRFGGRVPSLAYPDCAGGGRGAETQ
Particulars: protein: recombinant; tags: N-terminal GST; dsDNA, one strand shown. The method, boiled down: as §1

The target in another assay is T3, ELF3 (Homo sapiens, UniProt P78545 1-371).
T3 sequence: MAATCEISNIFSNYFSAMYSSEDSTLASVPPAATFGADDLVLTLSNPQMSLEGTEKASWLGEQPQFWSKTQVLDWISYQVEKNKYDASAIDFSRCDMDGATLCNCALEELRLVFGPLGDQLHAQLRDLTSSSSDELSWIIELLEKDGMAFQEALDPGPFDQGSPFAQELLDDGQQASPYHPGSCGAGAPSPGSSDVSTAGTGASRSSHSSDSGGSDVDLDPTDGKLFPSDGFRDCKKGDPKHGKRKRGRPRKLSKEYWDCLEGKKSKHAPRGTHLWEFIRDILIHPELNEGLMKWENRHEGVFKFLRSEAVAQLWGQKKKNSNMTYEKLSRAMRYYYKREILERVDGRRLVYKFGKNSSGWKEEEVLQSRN
Particulars: protein: recombinant; tags: N-terminal GST; dsDNA, one strand shown. The method, boiled down:
as §1

In the next assay the target is CRX (Homo sapiens, UniProt O43186 1-299). The note with it: protein: recombinant; tags: N-terminal GST; dsDNA, one strand shown. The method, boiled down:
as §1

A further assay has as its target ETV1 (Homo sapiens, UniProt P50549 1-477). Particulars: protein: recombinant; tags: N-terminal GST; dsDNA, one strand shown. The gist of the method:
as §1

The next assay concerns the target T4, ETV3L (Homo sapiens, UniProt Q6ZN32 1-361).
T4 sequence: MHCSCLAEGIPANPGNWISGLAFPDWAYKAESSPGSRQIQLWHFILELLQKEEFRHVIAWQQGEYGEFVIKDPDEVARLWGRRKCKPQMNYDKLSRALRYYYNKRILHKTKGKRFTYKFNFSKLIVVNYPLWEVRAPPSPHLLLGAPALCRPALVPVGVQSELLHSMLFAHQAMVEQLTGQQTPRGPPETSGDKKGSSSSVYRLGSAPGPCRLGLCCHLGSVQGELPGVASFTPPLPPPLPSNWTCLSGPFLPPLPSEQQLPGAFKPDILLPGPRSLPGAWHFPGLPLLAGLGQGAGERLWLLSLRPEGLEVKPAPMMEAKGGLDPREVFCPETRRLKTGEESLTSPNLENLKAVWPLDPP
Particulars: protein: recombinant; tags: N-terminal GST; dsDNA, one strand shown. The method, boiled down: as §1

A further assay has as its target T5, ETS2 (Homo sapiens, UniProt P15036 1-469).
T5 sequence: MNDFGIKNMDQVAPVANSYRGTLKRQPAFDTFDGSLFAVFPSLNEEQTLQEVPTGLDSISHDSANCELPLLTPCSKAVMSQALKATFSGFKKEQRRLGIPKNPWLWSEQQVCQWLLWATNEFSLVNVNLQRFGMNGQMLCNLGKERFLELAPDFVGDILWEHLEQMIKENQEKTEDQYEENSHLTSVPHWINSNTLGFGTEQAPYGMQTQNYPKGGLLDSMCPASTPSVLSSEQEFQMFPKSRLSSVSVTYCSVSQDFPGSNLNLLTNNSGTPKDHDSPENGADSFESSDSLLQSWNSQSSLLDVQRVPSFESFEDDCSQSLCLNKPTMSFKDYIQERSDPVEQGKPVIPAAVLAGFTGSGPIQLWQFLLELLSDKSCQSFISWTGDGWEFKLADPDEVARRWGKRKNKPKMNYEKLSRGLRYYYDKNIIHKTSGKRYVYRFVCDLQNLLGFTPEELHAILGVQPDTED
Particulars: protein: recombinant; tags: N-terminal GST; dsDNA, one strand shown. The method, boiled down:
as §1

The next assay has as its target T6, SPDEF (Homo sapiens, UniProt O95238 1-335).
T6 sequence: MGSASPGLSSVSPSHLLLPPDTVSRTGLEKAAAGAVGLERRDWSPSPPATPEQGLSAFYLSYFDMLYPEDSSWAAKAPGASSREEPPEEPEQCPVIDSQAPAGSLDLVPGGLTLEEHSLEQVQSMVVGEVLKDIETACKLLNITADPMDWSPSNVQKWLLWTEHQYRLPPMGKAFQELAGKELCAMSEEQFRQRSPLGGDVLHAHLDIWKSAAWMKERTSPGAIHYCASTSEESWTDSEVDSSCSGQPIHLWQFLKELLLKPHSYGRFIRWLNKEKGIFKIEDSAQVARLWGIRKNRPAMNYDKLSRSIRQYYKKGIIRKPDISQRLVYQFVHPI
The note with it: protein: recombinant; tags: N-terminal GST; dsDNA, one strand shown. The method, boiled down: as §1

The target of the next assay is T7, ETV7 (Homo sapiens, UniProt Q9Y603 1-341).
T7 sequence: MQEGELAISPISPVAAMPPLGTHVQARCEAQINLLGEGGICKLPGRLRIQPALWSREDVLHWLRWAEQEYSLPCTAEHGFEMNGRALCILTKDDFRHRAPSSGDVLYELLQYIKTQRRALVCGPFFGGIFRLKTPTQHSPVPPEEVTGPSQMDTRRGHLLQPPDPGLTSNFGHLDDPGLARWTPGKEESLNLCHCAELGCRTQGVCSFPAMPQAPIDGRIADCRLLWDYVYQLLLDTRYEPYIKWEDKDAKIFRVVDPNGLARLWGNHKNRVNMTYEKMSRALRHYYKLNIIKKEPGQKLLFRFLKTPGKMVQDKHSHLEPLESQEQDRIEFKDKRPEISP
The note with it: protein: recombinant; tags: N-terminal GST; dsDNA, one strand shown. The gist of the method: as §1

In the next assay the target is T8, ETV3 (Homo sapiens, UniProt P41162-2 1-143).
T8 sequence: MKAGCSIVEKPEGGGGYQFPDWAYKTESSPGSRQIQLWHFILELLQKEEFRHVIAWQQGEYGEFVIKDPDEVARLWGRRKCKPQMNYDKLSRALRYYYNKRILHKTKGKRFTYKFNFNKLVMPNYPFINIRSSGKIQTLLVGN
Particulars: protein: recombinant; tags: N-terminal GST; dsDNA, one strand shown. The method, boiled down:
as §1

The target of a further assay is T9, GABPA (Homo sapiens, UniProt Q06546 1-454).
T9 sequence: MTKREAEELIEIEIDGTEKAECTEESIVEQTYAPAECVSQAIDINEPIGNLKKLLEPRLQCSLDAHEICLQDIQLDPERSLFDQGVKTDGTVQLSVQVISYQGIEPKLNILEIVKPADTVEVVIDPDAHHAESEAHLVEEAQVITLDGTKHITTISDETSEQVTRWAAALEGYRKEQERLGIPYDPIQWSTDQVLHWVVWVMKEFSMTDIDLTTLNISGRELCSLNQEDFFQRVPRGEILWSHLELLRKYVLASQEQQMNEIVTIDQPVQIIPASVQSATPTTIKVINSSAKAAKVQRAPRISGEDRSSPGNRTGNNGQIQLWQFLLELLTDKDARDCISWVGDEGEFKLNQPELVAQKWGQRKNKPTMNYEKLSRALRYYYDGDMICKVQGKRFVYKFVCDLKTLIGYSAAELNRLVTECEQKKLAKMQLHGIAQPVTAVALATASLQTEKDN
Particulars: protein: recombinant; tags: N-terminal GST; dsDNA, one strand shown. The method, boiled down: as §1

Another assay deals with ELF1 (Homo sapiens, UniProt P32519 1-619). Particulars: protein: recombinant; tags: N-terminal GST; dsDNA, one strand shown. The gist of the method: as §1
Chain of ELF1 (P32519 whole entry): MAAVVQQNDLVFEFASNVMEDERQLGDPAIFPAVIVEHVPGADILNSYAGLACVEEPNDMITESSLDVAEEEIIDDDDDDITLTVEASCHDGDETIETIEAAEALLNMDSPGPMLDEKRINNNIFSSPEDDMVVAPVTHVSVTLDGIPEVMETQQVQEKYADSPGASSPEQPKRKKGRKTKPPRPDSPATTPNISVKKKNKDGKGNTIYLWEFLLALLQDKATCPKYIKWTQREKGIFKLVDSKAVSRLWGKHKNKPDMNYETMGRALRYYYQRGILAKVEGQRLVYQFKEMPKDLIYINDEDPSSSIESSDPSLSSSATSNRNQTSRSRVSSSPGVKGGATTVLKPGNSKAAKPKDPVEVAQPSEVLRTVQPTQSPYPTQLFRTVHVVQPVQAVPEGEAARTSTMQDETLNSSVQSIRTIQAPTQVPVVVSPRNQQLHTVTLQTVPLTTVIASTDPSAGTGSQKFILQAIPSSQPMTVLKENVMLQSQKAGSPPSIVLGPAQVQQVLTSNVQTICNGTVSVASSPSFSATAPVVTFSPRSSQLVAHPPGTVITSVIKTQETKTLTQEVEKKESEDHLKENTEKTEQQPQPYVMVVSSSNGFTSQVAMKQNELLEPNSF
For the next assay, the target named is T10, ERF (Homo sapiens, UniProt P50548 1-548).
T10 sequence: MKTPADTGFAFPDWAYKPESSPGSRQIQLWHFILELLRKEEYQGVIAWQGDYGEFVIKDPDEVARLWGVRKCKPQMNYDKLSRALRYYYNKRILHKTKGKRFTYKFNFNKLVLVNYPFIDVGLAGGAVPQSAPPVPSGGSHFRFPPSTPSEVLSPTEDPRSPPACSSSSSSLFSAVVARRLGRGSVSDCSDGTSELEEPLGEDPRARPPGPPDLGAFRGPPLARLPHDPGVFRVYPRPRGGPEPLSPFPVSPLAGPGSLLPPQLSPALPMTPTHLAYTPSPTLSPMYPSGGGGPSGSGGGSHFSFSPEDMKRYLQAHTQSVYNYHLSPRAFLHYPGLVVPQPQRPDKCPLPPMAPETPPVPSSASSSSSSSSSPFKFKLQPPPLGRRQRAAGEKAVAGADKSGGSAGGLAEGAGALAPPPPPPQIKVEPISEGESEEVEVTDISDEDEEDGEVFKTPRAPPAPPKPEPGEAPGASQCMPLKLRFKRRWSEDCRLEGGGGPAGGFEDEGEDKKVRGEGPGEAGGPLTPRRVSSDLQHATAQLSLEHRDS
Particulars: protein: recombinant; tags: N-terminal GST; dsDNA, one strand shown. The method, boiled down:
as §1

For another assay, the target named is ETV6 (Homo sapiens, UniProt P41212 1-452). Particulars: protein: recombinant; tags: N-terminal GST; dsDNA, one strand shown. The method, boiled down:
as §1

Chain of CRX (O43186 whole entry): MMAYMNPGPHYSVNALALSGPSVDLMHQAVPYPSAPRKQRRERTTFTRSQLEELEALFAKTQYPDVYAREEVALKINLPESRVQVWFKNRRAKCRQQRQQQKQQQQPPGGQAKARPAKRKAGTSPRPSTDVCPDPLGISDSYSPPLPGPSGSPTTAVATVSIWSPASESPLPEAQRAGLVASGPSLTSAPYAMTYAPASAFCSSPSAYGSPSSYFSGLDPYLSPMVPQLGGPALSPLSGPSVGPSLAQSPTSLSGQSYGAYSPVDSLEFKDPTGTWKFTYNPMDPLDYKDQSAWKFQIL
Chain of HSF1 (Q00613 whole entry): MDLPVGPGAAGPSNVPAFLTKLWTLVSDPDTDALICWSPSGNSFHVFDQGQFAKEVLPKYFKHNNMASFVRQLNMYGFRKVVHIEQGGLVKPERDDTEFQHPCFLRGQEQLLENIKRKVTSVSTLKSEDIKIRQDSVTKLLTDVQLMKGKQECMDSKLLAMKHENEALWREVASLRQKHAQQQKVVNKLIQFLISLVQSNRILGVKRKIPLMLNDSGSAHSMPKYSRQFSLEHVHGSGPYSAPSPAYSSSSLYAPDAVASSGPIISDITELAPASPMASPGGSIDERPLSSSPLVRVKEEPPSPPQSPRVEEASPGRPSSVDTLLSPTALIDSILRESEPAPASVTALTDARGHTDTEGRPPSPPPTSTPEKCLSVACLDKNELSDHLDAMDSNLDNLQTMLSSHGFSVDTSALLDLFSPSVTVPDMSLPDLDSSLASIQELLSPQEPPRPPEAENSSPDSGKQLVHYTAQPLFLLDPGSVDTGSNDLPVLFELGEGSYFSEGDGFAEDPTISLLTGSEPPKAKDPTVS
Chain of ELF4 (Q99607 whole entry): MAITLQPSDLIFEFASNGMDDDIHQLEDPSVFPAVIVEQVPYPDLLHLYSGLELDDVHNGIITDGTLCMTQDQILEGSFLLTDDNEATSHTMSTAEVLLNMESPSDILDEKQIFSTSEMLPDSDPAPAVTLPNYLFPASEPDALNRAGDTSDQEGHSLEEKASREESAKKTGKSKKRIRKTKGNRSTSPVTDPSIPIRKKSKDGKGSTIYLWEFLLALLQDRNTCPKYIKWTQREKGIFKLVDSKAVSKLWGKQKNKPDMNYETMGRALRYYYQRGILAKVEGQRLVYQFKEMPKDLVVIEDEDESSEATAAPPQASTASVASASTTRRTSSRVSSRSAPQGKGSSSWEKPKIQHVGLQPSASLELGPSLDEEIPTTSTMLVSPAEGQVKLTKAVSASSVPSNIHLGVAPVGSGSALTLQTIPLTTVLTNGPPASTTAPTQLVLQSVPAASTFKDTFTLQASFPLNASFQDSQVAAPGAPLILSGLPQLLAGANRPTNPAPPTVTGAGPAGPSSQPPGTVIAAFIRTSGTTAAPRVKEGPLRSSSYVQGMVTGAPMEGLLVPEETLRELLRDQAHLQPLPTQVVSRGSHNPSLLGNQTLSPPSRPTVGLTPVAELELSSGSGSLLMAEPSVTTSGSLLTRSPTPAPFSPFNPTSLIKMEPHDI
Chain of SPIB (Q01892 whole entry, the tested form may be a part): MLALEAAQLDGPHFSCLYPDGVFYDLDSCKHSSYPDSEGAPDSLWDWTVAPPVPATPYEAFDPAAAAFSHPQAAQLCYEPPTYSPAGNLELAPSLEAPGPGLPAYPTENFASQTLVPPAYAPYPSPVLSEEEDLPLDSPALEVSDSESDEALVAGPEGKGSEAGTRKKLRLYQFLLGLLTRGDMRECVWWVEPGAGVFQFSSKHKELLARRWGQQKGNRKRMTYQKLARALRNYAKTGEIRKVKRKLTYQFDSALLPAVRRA
Chain of ETV1 (P50549 whole entry): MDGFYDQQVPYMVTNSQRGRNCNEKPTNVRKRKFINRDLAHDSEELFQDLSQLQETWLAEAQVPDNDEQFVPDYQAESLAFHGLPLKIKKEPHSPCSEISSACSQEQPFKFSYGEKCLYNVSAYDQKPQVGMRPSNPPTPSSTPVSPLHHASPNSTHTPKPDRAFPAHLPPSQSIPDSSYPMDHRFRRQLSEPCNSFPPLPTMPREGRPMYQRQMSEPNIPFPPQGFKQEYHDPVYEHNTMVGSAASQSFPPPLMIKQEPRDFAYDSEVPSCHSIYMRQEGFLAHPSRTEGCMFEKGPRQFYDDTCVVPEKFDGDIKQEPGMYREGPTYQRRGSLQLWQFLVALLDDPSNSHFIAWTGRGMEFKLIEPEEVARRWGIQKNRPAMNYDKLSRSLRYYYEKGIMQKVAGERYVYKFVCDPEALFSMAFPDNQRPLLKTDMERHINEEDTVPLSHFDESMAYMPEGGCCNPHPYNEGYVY
Chain of ETV6 (P41212 whole entry): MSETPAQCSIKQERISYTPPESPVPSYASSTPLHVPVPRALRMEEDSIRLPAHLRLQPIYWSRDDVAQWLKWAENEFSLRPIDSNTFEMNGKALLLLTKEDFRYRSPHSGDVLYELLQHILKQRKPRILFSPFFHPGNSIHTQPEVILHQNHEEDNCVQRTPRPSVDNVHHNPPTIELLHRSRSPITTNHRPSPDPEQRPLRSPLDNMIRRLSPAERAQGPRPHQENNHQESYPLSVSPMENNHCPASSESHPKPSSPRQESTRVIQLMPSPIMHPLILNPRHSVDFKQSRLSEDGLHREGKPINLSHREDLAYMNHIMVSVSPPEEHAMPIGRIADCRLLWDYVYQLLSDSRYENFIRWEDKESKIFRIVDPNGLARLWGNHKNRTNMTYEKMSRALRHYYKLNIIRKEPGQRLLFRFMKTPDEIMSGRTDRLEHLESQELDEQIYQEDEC

Turning to GATTCG, the binding signal with SPIB is 1.04 fold enrichment (6-mer frequency, TF over GST control); with HSF1 it was 1.23 fold enrichment (6-mer frequency, TF over GST control); in the assay with SPIC, 1.16 fold enrichment (6-mer frequency, TF over GST control); with ELF4, 1.05 fold enrichment (6-mer frequency, TF over GST control); in the assay with ETV2, 1.02 fold enrichment (6-mer frequency, TF over GST control); with ELF3 it was 1.09 fold enrichment (6-mer frequency, TF over GST control). The binding signal with CRX is 1.06 fold enrichment (6-mer frequency, TF over GST control); in the assay with ETV1, 1.03 fold enrichment (6-mer frequency, TF over GST control); with ETV3L it was 1.06 fold enrichment (6-mer frequency, TF over GST control); in the assay with ETS2 it was 1 fold enrichment (6-mer frequency, TF over GST control); with SPDEF, 1 fold enrichment (6-mer frequency, TF over GST control); with ETV7, 1.01 fold enrichment (6-mer frequency, TF over GST control). The binding signal with ETV3 was 1 fold enrichment (6-mer frequency, TF over GST control).
With GCTTAA, the binding signal in the assay with GABPA was 1.14 fold enrichment (6-mer frequency, TF over GST control); with ELF1, 1.11 fold enrichment (6-mer frequency, TF over GST control); in the assay with SPIB it was 1.09 fold enrichment (6-mer frequency, TF over GST control); in the assay with HSF1, 1.86 fold enrichment (6-mer frequency, TF over GST control); with SPIC it was 1 fold enrichment (6-mer frequency, TF over GST control); with ELF4 it was 1.02 fold enrichment (6-mer frequency, TF over GST control). The binding signal is 1.02 fold enrichment (6-mer frequency, TF over GST control) in the assay with ELF3; 3.04 fold enrichment (6-mer frequency, TF over GST control) with CRX; 1.03 fold enrichment (6-mer frequency, TF over GST control) with ERF; 1.05 fold enrichment (6-mer frequency, TF over GST control) in the assay with ETV3L; 1.08 fold enrichment (6-mer frequency, TF over GST control) with ETS2; 1.06 fold enrichment (6-mer frequency, TF over GST control) with SPDEF. Further, the binding signal with ETV7 was 1.06 fold enrichment (6-mer frequency, TF over GST control); with ETV3, 1.13 fold enrichment (6-mer frequency, TF over GST control); in the assay with ETV6 it was 1.05 fold enrichment (6-mer frequency, TF over GST control).
